# Measured values as given in ChEMBL document CHEMBL3988442, “University of Dundee, Small-Polar-MMV Screening Library” (2021).
# In all, about 48,000 compounds went through this assay and about 13,000 (27%) showed an effect of 50% or more. The list shows a part of the results.
# System: Wolbachia pipientis
# Assay: Anti-Wolbachia Cell-Based Screen
# Assay type: functional
# Parameters: scale not given: in the data most compounds retested in dose-response had high values
# Settings: 5 µM
row,SMILES,Percent Effect
1,O=C(NCc1cccs1)c1nc2c(o1)CN(C(=O)c1cccnc1)C2.O=C(O)C(F)(F)F,7.988%
2,Cc1cccc(CNCc2ccc(NC(=O)NC(C)C)cc2)c1,97.74%
3,O=C(c1ccc(N2CCCC2)nn1)N1CCCC(n2cccn2)C1 (stereo not given),6.785%
4,CN(Cc1cnccn1)c1cncc(Br)c1,109.1%
5,O=C(Cc1ccc2c(c1)CCC2)NCCNc1ncccn1,11.75%
6,O=c1[nH]c(C2CCOC2)nc2cc(F)c(F)cc12 (stereo not given),-25.67%
7,CCc1nc(C2CCCN2CC(=O)Nc2nncs2)no1 (stereo not given),-0.024%
8,CC(C)CN1CCN(C(=O)Nc2cc(C(F)(F)F)c[nH]c2=O)CC1,-8.263%
9,COCC1CN(Cc2cccnc2OC)Cc2cnn(C)c21 (stereo not given),-15.02%
10,CC(=O)N(C)Cc1ccccc1NCc1c(C)cccc1C,-18.14%
11,Cc1cc(CN2CCN(CC3CC3)[C@@H]3CS(=O)(=O)C[C@@H]32)ccc1F,0.5835%
12,CCc1ccc(S(=O)(=O)Nc2c(C)cccc2C(=O)O)s1,-3.804%
13,CC1CN(C(=O)c2ccn(-c3cccc(Cl)c3)n2)CCO1 (stereo not given),3.639%
14,CC(C)c1nnc2n1CCN(CC(=O)N1CCc3ccccc3C1)C2,2.244%
15,CCOC(=O)N(C)C1CCN(Cc2csc(C)n2)CC1,-9.858%
16,CNC(=O)CS(=O)(=O)C1CCN(S(=O)(=O)c2cccc(C(C)=O)c2)CC1,-4.98%
17,CC(=O)N(Cc1noc(C2CC2)n1)C1CCN(CC2CCOCC2)C1 (stereo not given),115.6%
18,COCCn1ccc2c(NC(=O)c3n[nH]c4c3CCCC4)cccc21,111.2%
19,Cc1noc(C(C)N2CCN(CCC(=O)N3CCOCC3)CC2)n1 (stereo not given),136%
20,CCN(CC)C1COc2c(cc(Br)c(C)c2Br)C1=O (stereo not given),114.2%
21,Cc1nn(C)c(C)c1-c1ccc(=O)n(C(C)C(=O)NC(C)(C)C)n1 (stereo not given),122.1%
22,COCCO[C@H]1CCN(C(=O)c2cnoc2C)[C@H]1Cc1cnn(C)c1,-37.67%
23,Cn1c(C2CC2)nc2c1CCN(CC(=O)NC1CCCCNC1=O)C2 (stereo not given),-7.835%
24,N#Cc1ccc(N2CCN(c3ncccn3)CC2)c(C(F)(F)F)c1,0.2646%
25,Cc1ncsc1-c1ccn(CC(=O)Nc2cnn(C)n2)n1,-5.489%
26,CN1CCOC[C@H]1c1nc(-c2cccnc2)c[nH]1,-3.029%
27,Cc1cc(C(=O)N2CCCC3(COCCN(c4ncccn4)C3)C2)[nH]n1.O=C(O)C(F)(F)F.O=C(O)C(F)(F)F (stereo not given),-11.88%
28,CCCc1cnc(C)nc1N1CCC2(CC1)CNC(=O)O2,7.463%

row,SMILES,Percent Effect
1,CC(C)S(=O)(=O)CC(=O)N1CCCC(n2ccnc2)C1 (stereo not given),0.06667%
2,Cc1cc(N(C)C)nc(C2COCCN2Cc2cc(C)on2)n1 (stereo not given),106.1%
3,CNC(=O)c1c(C)cccc1NCc1noc(C2CC2)n1,-16.59%
4,CC(C)c1ccc(CS(=O)(=O)Cc2nc(N)nc(N(C)C)n2)cc1,-6.914%
5,Cc1cc(C(=O)NCCc2cn3nc(C)sc3n2)c(C)o1,-4.861%
6,COCCN(C)[C@@H]1c2ccccc2C2(CCNCC2)[C@H]1O,2.267%
7,Fc1cnc(N2CCC3(COCc4cnc(NCC5CC5)nc43)C2)nc1 (stereo not given),3.153%
8,Cc1ccc(-c2n[nH]cc2CNCC2CCN(CC(C)O)CC2)cc1 (stereo not given),92.7%
9,Cc1cc(C2CCCN2C(=O)NCc2c(C)cc(C)[nH]c2=O)on1 (stereo not given),97.2%
10,CCc1noc(CN(C)CCC(=O)Nc2ccccc2C#N)n1,9.134%
11,COc1ccccc1CCNC(=O)N(C)C(C)CS(C)(=O)=O (stereo not given),-10.73%
12,CCCC(=O)NC1CCCN(C(=O)c2ccc(C)nc2)C1 (stereo not given),-3.666%
13,COC(=O)CCC(=O)N1CCC2(CN(Cc3cccc(F)c3)C2)C1,-9.48%
14,CCOc1ccccc1C(C(=O)O)N(C)Cc1nnc(C)o1 (stereo not given),103.2%
15,CN(CC(=O)Nc1nncs1)CC1CCCN1c1cccnn1 (stereo not given),-0.3075%
16,O=C(NCCCN1CCOCC1)Nc1cnc2cc(Cl)ccc2c1O,-16.9%
17,COc1c(CNCc2cnn(C)c2)c(C(C)C)nn1C,-6.64%
18,CC(=O)N1CC2(CCN(C(=O)c3cccc4[nH]ccc34)CC2)C1,-2.889%
19,COCCCN(C)[C@@H]1c2ccccc2C2(CCNCC2)[C@H]1O,9.06%
20,Fc1ccc(CN2CCCn3nnc(COCC4CC4)c3C2)cc1.O=C(O)C(F)(F)F,-22.46%
21,CN(Cc1nc(C(F)(F)F)cs1)C(=O)CCc1cccnc1,99.2%
22,Fc1ccc(CN2CCC3(CCCN(c4nncs4)C3)C2)cc1.O=C(O)C(F)(F)F (stereo not given),5.699%
23,Cc1cc(CN2CCN(c3ccnc(-c4ccccc4)n3)CC2)no1,122.7%
24,NCC(=O)N1CCCC1c1ccc(C(=O)NCc2ccoc2)s1 (stereo not given),-13.99%
25,OCC1CCCN1c1cc(N2CCc3ccccc3C2)ncn1 (stereo not given),-8.701%
26,Cc1ccn2c(=O)cc(CSCC(=O)Nc3nnc(C(C)C)s3)nc2c1,111%
27,COCCN1CCCC1c1nccnc1Nc1ncc(C)s1 (stereo not given),100%
